Assay results published in the antibiotic and cytotoxicity screens of Wong et al. (2023).
The whole screen tested about 39,000 compounds, of which about 3,300 (8.5%) were called active. The sample as a whole holds a higher share of actives than the screen did.

These molecules were tested on HepG2 (assay: cytotoxicity call (relative viability < 0.9)). Conditions: 10 µM.

| SMILES | cytotoxicity call |
| --- | --- |
| C[C@H](CO)N1C[C@H](C)[C@H](CN(C)C(=O)Nc2cccc3ccccc23)Oc2ccc(NC(=O)Nc3ccccc3)cc2CC1=O | inactive |
| C[C@H]1CN([C@@H](C)CO)C(=O)c2cc(C#CC3CCCCC3)cnc2O[C@H]1CN(C)C(=O)Cc1ccccn1 | inactive |
| O=C(N[C@@H]1CC=CC[C@H](CC(=O)N(CCO)Cc2ccccc2)C(=O)N[C@@H](Cc2ccccc2)COC1=O)OCC1c2ccccc2-c2ccccc21 | inactive |
| C[C@@H]1CN([C@H](C)CO)C(=O)c2cc(NC(=O)C3CCCCC3)ccc2O[C@@H](C)CCCCO[C@H]1CN(C)C(=O)Cc1ccccc1 | inactive |
| C[C@@H]1CN([C@@H](C)CO)C(=O)c2cc(NC(=O)NC3CCCCC3)ccc2O[C@@H](C)CCCCO[C@H]1CN(C)Cc1ccc(C(F)(F)F)cc1 | active |
| C[C@@H]1CCCCO[C@@H](CN(C)S(C)(=O)=O)[C@H](C)CN([C@@H](C)CO)C(=O)c2cc(NS(=O)(=O)c3ccccc3)ccc2O1 | inactive |
| C[C@@H]1CN([C@@H](C)CO)C(=O)c2cc(NC(=O)Nc3ccc(F)cc3)ccc2O[C@@H](C)CCCCO[C@H]1CN(C)Cc1ccccc1 | active |
| Cc1ccc(S(=O)(=O)Nc2ccc3c(c2)C(=O)N([C@H](C)CO)C[C@@H](C)[C@H](CN(C)S(=O)(=O)c2ccc(C)cc2)OCCCC[C@@H](C)O3)cc1 | inactive |
| C[C@@H]1CN([C@@H](C)CO)C(=O)c2cc(NS(=O)(=O)c3ccccc3)ccc2O[C@H]1CN(C)S(C)(=O)=O | inactive |
| O=C(C[C@H]1CC[C@H]2[C@@H](COC[C@@H](O)CN2S(=O)(=O)c2ccccc2Cl)O1)NCCc1ccncc1 | inactive |
| O=C(C[C@@H]1CC[C@@H]2[C@H](COC[C@@H](O)CN2S(=O)(=O)c2cccc(Cl)c2)O1)NCc1ccc2c(c1)OCO2 | inactive |
| COc1cccc(-c2ccc3c(c2)O[C@H](CN(C)C(=O)C2CCOCC2)[C@@H](C)CN([C@@H](C)CO)S3(=O)=O)c1 | inactive |
| Cc1ccc(S(=O)(=O)Nc2ccc3c(c2)C(=O)N([C@H](C)CO)C[C@H](C)[C@@H](CN(C)Cc2ccc4c(c2)OCO4)OCCCC[C@@H](C)O3)cc1 | inactive |
| Cc1cn([C@H]2O[C@@H](CO)[C@H](O)[C@H]2F)c(=O)[nH]c1=O | inactive |
| CC(=O)NCCCC[C@@H]1NC(=O)[C@@H]2C[C@H](C(=O)NCCCCCN)[C@H](c3ccc(O)cc3)N2C1=O | inactive |
| C[C@H]1CN([C@@H](C)CO)S(=O)(=O)c2ccc(-c3ccc(F)cc3)cc2O[C@@H]1CN(C)S(C)(=O)=O | inactive |
| C[C@H](CO)N1C[C@H](C)[C@H](CN(C)S(=O)(=O)c2ccccc2)Oc2ccc(NC(=O)Nc3cccc4ccccc34)cc2C1=O | inactive |
| C[C@@H]1CN([C@H](C)CO)C(=O)c2cccc(NC(=O)NC3CCCCC3)c2O[C@@H]1CN(C)Cc1ccc(C(F)(F)F)cc1 | active |
| C[C@@H]1CCCCO[C@@H](CN(C)Cc2ccc(Cl)c(Cl)c2)[C@H](C)CN([C@H](C)CO)C(=O)c2cc(NC(=O)Nc3ccc4c(c3)OCO4)ccc2O1 | inactive |
| C[C@H]1CN([C@@H](C)CO)C(=O)c2cccc(NC(=O)c3nc4ccccc4s3)c2O[C@@H]1CN(C)C(=O)Nc1cccc2ccccc12 | inactive |

| SMILES | cytotoxicity call |
| --- | --- |
| COc1ccc(S(=O)(=O)Nc2cccc3c2O[C@H](CN(C)S(C)(=O)=O)[C@H](C)CN([C@H](C)CO)C3=O)cc1 | inactive |
| Cc1noc(C)c1NC(=O)N(C)C[C@H]1Oc2c(NC(=O)c3cnccn3)cccc2C(=O)N([C@@H](C)CO)C[C@H]1C | inactive |
| COCC(=O)Nc1ccc2c(c1)C(=O)N(C)[C@@H]1CC[C@H](CC(=O)N3CCc4ccccc4C3)O[C@H]1CO2 | inactive |
| C[C@@H]1CCCCO[C@@H](CN(C)C(=O)Nc2ccc(C(F)(F)F)cc2)[C@H](C)CN([C@H](C)CO)C(=O)c2cc(NC(=O)Nc3ccc(F)cc3)ccc2O1 | active |
| C[C@@H]1CN([C@@H](C)CO)C(=O)c2cccc(NC(=O)Nc3ccc(C(F)(F)F)cc3)c2O[C@@H]1CN(C)Cc1ccc(C(=O)Nc2ccccc2N)cc1 | active |
| Oc1cccc(O)c1 | inactive |
| CC(C)CC#Cc1ccc2c(c1)O[C@@H](CN(C)C(=O)C1CCOCC1)[C@@H](C)CN([C@@H](C)CO)S2(=O)=O | inactive |
| O=C(C[C@H]1CC[C@H]2[C@@H](COC[C@H](O)CN2C(=O)Nc2ccc(Cl)cc2)O1)NC1Cc2ccccc2C1 | inactive |
| C[C@@H]1CCCCO[C@H](CN(C)C(=O)NC2CCCCC2)[C@@H](C)CN([C@H](C)CO)C(=O)c2cc(NC(=O)Nc3ccc(F)cc3)ccc2O1 | inactive |
| C[C@H]1CCCCO[C@@H](CN(C)C(=O)NC2CCCCC2)[C@@H](C)CN([C@@H](C)CO)C(=O)c2cc(NC(=O)Cc3ccccc3)ccc2O1 | inactive |
| C[C@H](CO)N1C[C@H](C)[C@@H](CN(C)C(=O)Nc2cccc3ccccc23)Oc2c(NC(=O)Nc3cccc4ccccc34)cccc2C1=O | inactive |
| COc1ccccc1C#Cc1cnc2c(c1)C(=O)N([C@H](C)CO)C[C@@H](C)[C@H](CN(C)S(=O)(=O)c1cn(C)cn1)O2 | active |
| Cc1noc(C)c1S(=O)(=O)Nc1cccc2c1O[C@H](CN(C)C(=O)Nc1ccccc1)[C@H](C)CN([C@H](C)CO)C2=O | inactive |
| C[C@@H]1CN([C@H](C)CO)S(=O)(=O)c2ccc(C#Cc3ccncc3)cc2O[C@H]1CN(C)C(=O)C1CCC1 | active |
| CCN(CC)CCNC(=O)COc1ccc(OC)cc1.Cl | inactive |
| COc1ccc(NC(=O)N(C)C[C@@H]2OCCCC[C@@H](C)Oc3ccc(NC(=O)C4CCCCC4)cc3C(=O)N([C@@H](C)CO)C[C@@H]2C)cc1 | inactive |
| C[C@@H]1CN([C@@H](C)CO)C(=O)Cc2cc(NC(=O)Cc3cn(C)c4ccccc34)ccc2O[C@H]1CN(C)Cc1ccc(Oc2ccccc2)cc1 | active |
| O=[N+]([O-])c1ccc(/C=C/CN(C/C=C/c2ccc([N+](=O)[O-])cc2)CCNS(=O)(=O)c2cccc3cnccc23)cc1 | inactive |
| O=C(C[C@@H]1CC[C@H]2[C@@H](COC[C@@H](O)CN2C(=O)c2cnccn2)O1)NCc1ccc(Oc2ccccc2)cc1 | inactive |
| Cc1cc(C(=O)Nc2cccc3c2O[C@@H](CN(C)C(=O)NC2CCCCC2)[C@H](C)CN([C@H](C)CO)C3=O)n(C)n1 | inactive |

| SMILES | cytotoxicity call |
| --- | --- |
| CC(C)NC(=O)N(C)C[C@@H]1OCCCC[C@@H](C)Oc2ccc(NC(=O)Nc3ccccc3)cc2C(=O)N([C@H](C)CO)C[C@@H]1C | inactive |
| COc1ccccc1NC(=O)N(C)C[C@H]1Oc2ncc(C#CC(C)C)cc2C(=O)N([C@H](C)CO)C[C@H]1C | inactive |
| O=C(C[C@H]1C=C[C@@H](NC(=O)c2ccc3c(c2)OCO3)[C@@H](CO)O1)NCc1ccc(Oc2ccccc2)cc1 | inactive |
| C[C@H](CO)N1C[C@H](C)[C@H](CN(C)S(=O)(=O)c2cn(C)cn2)Oc2ccc(NC(=O)CCCN(C)C)cc2CC1=O | inactive |
| COc1cccc(S(=O)(=O)N[C@@H]2CC[C@H](CCn3cc(-c4ccccc4OC)nn3)O[C@@H]2CO)c1 | inactive |
| O=C(Cc1ccncc1)NCC[C@@H]1CC[C@@H](NC(=O)C2CCOCC2)[C@H](CO)O1 | inactive |
| C[C@H]1CN([C@@H](C)CO)C(=O)CCCn2cc(nn2)CO[C@@H]1CN(C)C(=O)c1ccc(N2CCN(C)CC2)cc1 | active |
| C[C@H]1CCCCO[C@H](CN(C)Cc2ccc3c(c2)OCO3)[C@@H](C)CN([C@@H](C)CO)C(=O)c2cc(NC(=O)Nc3ccccc3)ccc2O1 | inactive |
| CO[C@H]1C[C@@H](O[C@@H]2/C(C)=C/C[C@@H]3C[C@@H](C[C@]4(CC[C@H](C)[C@@H](C5CCCCC5)O4)O3)OC(=O)[C@@H]3C=C(C)/C(=N/O)[C@H]4OC/C(=C\C=C\[C@@H]2C)[C@]43O)O[C@@H](C)[C@@H]1O | inactive |
| C[C@@H]1CN([C@H](C)CO)C(=O)c2cc(NC(=O)CCCCCC(=O)Nc3ccccc3N)ccc2O[C@H]1CN(C)C(=O)Nc1ccc(C(F)(F)F)cc1 | inactive |
| CC(=O)N[C@@H](Cc1cccc(F)c1)C(=O)O | inactive |
| COc1ccc(NC(=O)Nc2ccc3c(c2)C(=O)N([C@@H](C)CO)C[C@@H](C)[C@H](CN(C)C(=O)Nc2cccc4ccccc24)O3)cc1 | inactive |
| C[C@H]1CN([C@@H](C)CO)C(=O)Cc2cc(NC(=O)Nc3cccc4ccccc34)ccc2O[C@H]1CN(C)S(=O)(=O)c1cccs1 | inactive |
| C[C@H]1CC=CC[C@@H](c2ccc3c(c2)OCO3)NC(=O)[C@H](Cc2ccccc2)N(C)C(=O)c2ccccc2O1 | inactive |
| O=C([C@@H]1N[C@@H]2c3ccc(-c4ccc(F)cc4)c(=O)n3C[C@@H]2[C@H]1CO)N1CCOCC1 | inactive |
| COc1ccc(NC(=O)Nc2ccc3c(c2)C(=O)N([C@@H](C)CO)C[C@@H](C)[C@@H](CN(C)S(=O)(=O)c2ccc(F)cc2)OCCCC[C@@H](C)O3)cc1 | inactive |
| COc1ccc(C[C@H](NC(=O)[C@H](C)NC(=O)CN2CCOCC2)C(=O)N[C@@H](Cc2ccccc2)C(=O)[C@@]2(C)CO2)cc1 | active |
| COc1ccc(S(=O)(=O)Nc2ccc3c(c2)C(=O)N([C@H](C)CO)C[C@H](C)[C@@H](CN(C)S(=O)(=O)c2ccc(Cl)cc2)OCCCC[C@H](C)O3)cc1 | inactive |
